# Compound activity as filed in PubChem BioAssay.
# PERK inhibitor = inhibitors of human PERK kinase | Q9NZJ5 | CHO PERK-DD fusion, SEAP luminescence translation reporter | inhibition, % at 5.6 µM | 220,000 tested, 0.17% active;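 active = inhibition above the mean inhibition of all tested compounds plus 3 SD, set separately per screening campaign, cut at about 2.9% in these data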;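 also: PERK kinase domain activated by AP20187 dimerizer at 100 nM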
# PABP polyA inh = blocks human PABP binding to poly(A) RNA; P11940; fluorescence polarization; inhibition, % at 35 µM; 290,000 tested, 1% active;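 also: calls also rest on retests at 20 µM and on dose response follow-up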
# PABP1 MLLE inh = inhibitors of microRNA-mediated deadenylation, human PABP1 MLLE binding | P11940 | GST-MLLE / FITC-PAM2 fluorescence polarization | inhibition, % at 20 µM | AID 588489 | 360,000 tested, 0.36% active; in the data active = inhibition above about 35%, passing the limit was not always enough
# GRK2 inh = human GRK2 inhibition via aptamer displacement; P25098; bead flow cytometry, FAM-aptamer displacement from GRK2; inhibition of aptamer binding, % at 10 µM; 330,000 tested, 0.59% active; AID 488847;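 active = inhibition of aptamer binding above 40%, roughly 3 SD of noise, on plates passing a quality check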;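 also: median bead fluorescence of bound FAM aptamer so fluorescent compounds give negative values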
# Target sequence (P25098 whole entry, looked up): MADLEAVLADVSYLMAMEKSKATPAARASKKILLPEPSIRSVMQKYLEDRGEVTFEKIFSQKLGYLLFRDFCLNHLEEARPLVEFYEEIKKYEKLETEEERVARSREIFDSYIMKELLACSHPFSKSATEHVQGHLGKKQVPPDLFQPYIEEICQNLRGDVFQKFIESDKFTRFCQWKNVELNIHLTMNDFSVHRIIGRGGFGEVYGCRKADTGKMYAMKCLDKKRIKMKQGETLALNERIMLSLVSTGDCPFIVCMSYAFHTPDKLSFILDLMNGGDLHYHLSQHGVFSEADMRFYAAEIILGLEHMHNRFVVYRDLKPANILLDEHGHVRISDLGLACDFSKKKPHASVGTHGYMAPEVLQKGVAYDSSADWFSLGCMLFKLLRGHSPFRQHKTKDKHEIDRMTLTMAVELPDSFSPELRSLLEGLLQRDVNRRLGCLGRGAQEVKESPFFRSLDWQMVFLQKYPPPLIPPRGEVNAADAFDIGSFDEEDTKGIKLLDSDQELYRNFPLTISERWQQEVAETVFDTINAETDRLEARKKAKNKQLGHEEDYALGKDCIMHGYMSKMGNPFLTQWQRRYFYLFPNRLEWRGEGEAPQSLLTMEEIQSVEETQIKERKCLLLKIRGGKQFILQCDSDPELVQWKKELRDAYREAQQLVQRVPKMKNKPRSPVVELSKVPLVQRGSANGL
# eIF4H inh = inhibitors of RNA binding by human eIF4H; Q15056; eIF4H fluorescence polarization binding assay; inhibition, % at 35 µM; 290,000 tested, 0.94% active;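 also: calls also rest on retests at 20 µM and on dose response follow-up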
# Hits are given with their value; . = inactive; ? = inconclusive; / = not tested or not shown; + = active, no number; ! = not active in a repeat. Compounds with a hit are over-represented: about 1.9% of the library has one in this group of screens. Unless noted, no rule for the calls is given here.
SMILES,PERK inhibitor,PABP polyA inh,PABP1 MLLE inh,GRK2 inh,eIF4H inh
Cc1ccccc1-n1c(C)nc2ccccc2c1=O,.,.,.,.,.
COc1ccc(N2C(=O)/C(=C/c3ccc(C)o3)C(=O)NC2=S)cc1,/,.,.,/,.
CC[C@@H](CO)NC(=O)[C@@H]1C=C2c3cccc4c3c(cn4C)C[C@H]2N(C)C1,.,?,75!,.,?
C=C[C@@H]1C2=CCOC(=O)C2=CO[C@H]1O[C@@H]1O[C@H](CO)[C@@H](O)[C@H](O)[C@H]1O,/,/,.,.,/
CNc1ccc2nc3ccccc3[n+](C)c2c1,/,?,86,.,?
COc1ccc(N2C(=O)/C(=C/c3cc(C)n(-c4ccc(C)cn4)c3C)C(=O)NC2=S)c(OC)c1,.,+,.,.,.
Cc1ccc(/C=C2\C(=O)NC(=S)N(c3cccc(F)c3)C2=O)o1,/,20,.,.,.
COc1cc(C(=O)OC2C[C@H]3CC[C@@H](C2)N3)ccc1O (some centres undefined),/,.,.,.,.
O=C1NC(=S)N(c2ccc(Cl)cc2)C(=O)/C1=C/N1CCN(C(=O)c2ccco2)CC1,.,49,.,.,.
CCOC(=O)C1(CCc2ccccc2)CCN(C(C)CSC)CC1 (centres undefined),/,/,.,.,/
C[C@]1(O)CCC2C3CC[C@H]4C[C@@H](OC(=O)CNC(=O)CN)CC[C@]4(C)C3CC[C@@]21C (some centres undefined),/,/,.,.,/
CN(C)CCCN=Cc1c(O)n(CCc2ccccc2)c(=O)[nH]c1=O,.,.,.,.,96
C=CCn1c(O)c(/C=C2\C=Nc3ccccc32)c(=O)[nH]c1=O,.,58,.,.,?
OCCNc1c2c(nc3ccccc13)CCCC2,.,.,.,.,.
O=C1NC(=S)N(c2ccc(F)cc2)C(=O)/C1=C/c1ccco1,/,.,/,99,.
Oc1ccc(O)c2c1C1(Cl)C(Cl)=C(Cl)C2(Cl)C1(Cl)Cl,/,/,.,/,/
CCC(CO)NC(=O)C1C=C2c3cccc4[nH]cc(c34)CC2N(C)C1 (centres undefined),.,?,.,.,?
COC(=O)C1=C(c2cccc(C#N)c2)C[C@@H]2CC[C@H]1N2C(=O)NC1CCCCC1,/,/,.,.,/
CN1CC=C2C(C#N)=C(N)C(C#N)(C#N)C(c3ccncc3)C2C1 (centres undefined),.,116,.,.,122
C[n+]1c2ccccc2nc2ccc(NCCO)cc21,/,76,.,.,.
CN(C)c1ccc(/C=C2\C(=O)NC(=O)N(Cc3ccc(F)cc3)C2=O)cc1,.,46,.,.,?
C[C@H]1[C@@H](OS(=O)(=O)O)C[C@@H]2C[C@H]([C@@H](O)c3cc(=O)[nH]c(=O)[nH]3)NC3=NC[C@H]1N32,/,/,.,/,/
Cc1cccc(N2C(=O)NC(=O)/C(=C/c3ccc([N+](=O)[O-])o3)C2=O)c1,.,122,/,44,80
COC(=O)C1=C(c2ccc(F)cc2F)C[C@@H]2CC[C@H]1N2C(=O)NCCOc1ccc(OC)cc1,/,/,.,.,/
CCN(C=C1CC2C3CC=C4CC(O)CCC4(C)C3CCC2(C)C1=O)CC (centres undefined),/,/,.,/,/
SMILES,PERK inhibitor,PABP polyA inh,PABP1 MLLE inh,GRK2 inh,eIF4H inh
Cc1ccccc1-n1c(C)cc(/C=C2/C(=O)NC(=O)N(Cc3ccco3)C2=O)c1C,.,59,.,.,?
CC12CC1(C)C(=O)N(c1cc(Cl)cc(Cl)c1)C2=O (centres undefined),/,/,.,/,/
COc1ccc(OC)c(N2C(=O)/C(=C/c3ccco3)C(=O)NC2=S)c1,/,68,/,100,63
COc1cc(/C=C2\C(=O)NC(=O)N(c3ccccc3)C2=O)c([N+](=O)[O-])cc1OC,3.0,.,49,/,.
Cc1ccc2c(C)c3ccc4ccccc4c3c[n+]2c1,/,/,.,/,/
COC(=O)C1=C(c2cccc(C#N)c2)C[C@@H]2CC[C@H]1N2C(=O)NCCCOC(C)C,/,/,.,.,/
Cc1cccc(-n2c(C)nc3ccccc3c2=O)c1C,.,75,.,.,.
O=C(O)Cn1cc(C=C2C(=O)NC(=O)NC2=O)c2ccccc21,/,65,.,.,?
Cc1cc(OC(=O)N(C)C)nc(-c2ccc(C)c(Cl)c2)n1,.,.,.,.,.
COc1cc(/C=C2\C(=O)NC(=O)N(c3ccccc3)C2=O)cc(OC)c1O,.,.,.,.,.
Cc1ccc(/C=C2\C(=O)NC(=O)N(CCc3ccc(F)cc3)C2=O)o1,.,+,.,.,?
CC1(CCCc2ccc(N(CCCl)CCCl)cc2)NC(=O)NC1=O (centres undefined),/,/,.,/,/
